Source: PubChem BioAssay (NCATS)
Inconclusive results are not listed. The source made the active and inactive calls. Calls follow the shape of the dose curve; as a rule, active = well fitted cell-killing curve with a large enough effect; inconclusive = small, poorly fitted or top-dose-only effect; inactive = no such curve, though single readings can be large or run the other way.

assay: qHTS of pediatric cancer cell lines to identify multiple opportunities for drug repurposing: Primary screen for NB1643 cells (AID 1347099); conditions: NB1643 neuroblastoma viability, CellTiter-Glo luminescence, 48 h; series mostly up to 46 µM; activity change, negative = cytotoxic: at the top concentration; also: nearly all actives have a fitted effect of over 50% in size
Source text: Drug repurposing or repositioning has been offered as a strategy for drug development in oncology programs. This approach has special potential for childhood cancers and other rare or orphan diseases, where the expected return on new drug development has been a disincentive to pharmaceuticals. […] In this project we exploit the poly-pharmacology of drugs to discover new indications via phenotypic screening of a panel of 19 well-characterized cell lines derived from solid tumors seen in children and adolescents. The goal is to identify approved drugs with previously unrecognized anticancer properties that has the potential to reveal new mechanisms and biological processes involved in carcinogenesis or drug resistance. We employed a titration-based paradigm (quantitative high-throughput screening or qHTS), where all compounds were tested at multiple concentrations for their effect on cell viability. Concentration-response curves (CRCs) were derived directly from the primary screen, and both potency and efficacy values were used to identify compounds with robust bioactivity profiles. We screened the NIH Chemical Genomics Center (NCGC) Pharmaceutical Collection (NPC) and Mechanism Interrogation Plate (MIPE) small molecule collections of approved and investigational compounds against these cell lines; and measured metabolically active cells after 48 hours of compound treatment as a proxy for cell viability. […] Assay Submitter: Nathalia J. Martinez, National Center for Advancing Translational Sciences, National Institutes of Health, Rockville, MD, USA; email: natalia.martinez@nih.gov Shen, M et al. Quantitative high-throughput phenotypic screening of pediatric cancer cell lines identifies multiple opportunities for drug repurposing. Oncotarget 2017 Dec 19;9(4):4758-4772. PMID 29435139.
The cells were obtained from University of North Carolina (UNC), Pediatric Preclinical Testing Program (PPT), and Coriell Institute (CI). qHTS cell viability assay: Cells were assayed in growth media at a density of 500-1,000 cells/well. Five microliters of cells were dispensed into 1,536-well, white, solid-bottom, TC-treated plates (Greiner Bio One) using a multidrop dispenser and incubated at 37 degrees C, 5% CO2, under a humidified atmosphere for 5 hours. Twenty-three nanoliters of compounds and controls (neutral control DMSO or positive control bortezomib at final concentration of 2.3 µM) were subsequently transferred by Kalypsys pintool. For primary screens, the MIPE collection was tested at 11-point dilutions (final concentrations range from 0.78 nM to 46 µM) and the NPC collection at 8-point dilutions (final concentrations range from 0.59 nM to 46 µM). Compounds tested in follow-up screens were assayed at 11-point dilutions. Cells were incubated for 48 hours, followed by addition of 3 µL of CellTiter-Glo (Promega). After a 15 min incubation at room temperature, samples were analyzed for luminescence intensity using a ViewLux High-throughput CCD imager equipped with clear filters.
Potency is read from the fitted curve at half-maximal effect.

| Structure (SMILES) | activity change, negative = cytotoxic | Potency |
| --- | --- | --- |
| Cc1cc(=O)oc2cc(O[C@@H]3SC[C@@H](O)[C@H](O)[C@H]3O)ccc12 | 11.5% (inactive) | – |
| C[C@H]1C[C@@H]2[C@H]([C@@H](O)C[C@@]3(C)[C@H]2CC[C@]3(O)C(=O)CO)[C@@]2(C)C=CC(=O)C=C12 | 4.19% (inactive) | – |
| O=[N+]([O-])c1ccc(O)c2ncccc12 | – | 1.88 µM (active) |
| CCCOc1ccc2c(c1)CC[C@@H]1[C@@H]2CC[C@]2(C)C(OC)CC[C@@H]12 (stereo not given in full) | 19.9% (inactive) | – |
| Nc1ncnc2c1ncn2Cc1c(F)cccc1Cl | 9.84% (inactive) | – |
| CCc1cccc2c(CCO)c[nH]c12 | 13.1% (inactive) | – |
| c1ccc2occc2c1 | -27.8% [at 92.7 µM] (inactive) | – |
| C[N+]1(C)CCC(OC(=O)C(O)(c2ccccc2)C2CCCC2)C1 (stereo not given) | 10.1% (inactive) | – |
| CCC[C@H](N[C@@H](C)C(=O)N1[C@H](C(=O)O)C[C@@H]2CCCC[C@@H]21)C(=O)OCC | -17.6% (inactive) | – |
| Oc1cccc2[nH]ccc12 | -1.65% (inactive) | – |
| NS(=O)(=O)c1cc(C(=O)NN2C[C@H]3[C@H]4CCC(C4)[C@H]3C2)ccc1Cl | 13.2% (inactive) | – |
| Nc1ccc(C(=O)N2CC3CC(CN(Cc4ccccc4)C3)C2)cc1 | 12.5% (inactive) | – |
| C/C(=N/NC(=O)c1ccncc1)C(=O)O | 3.66% (inactive) | – |
| CCOCCn1c(C2CCN(CCc3ccc(C(C)(C)C(=O)O)cc3)CC2)nc2ccccc21 | 8.43% (inactive) | – |
| CCCCOCCOC(=O)c1cccnc1 | 16.5% (inactive) | – |
| CO[C@@]1(NC(=O)CSC[C@@H](N)C(=O)O)C(=O)N2C(C(=O)O)=C(CSc3nnnn3C)CS[C@@H]21 | -1.15% (inactive) | – |
| CC(C)C[C@H](NC(=O)CNC(=O)[C@H](Cc1ccc(O)cc1)NC(=O)[C@H](CO)NC(=O)[C@H](Cc1c[nH]c2ccccc12)NC(=O)[C@H](Cc1cnc[nH]1)NC(=O)[C@@H]1CCC(=O)N1)C(=O)N[C@@H](CCCN=C(N)N)C(=O)N1CCC[C@H]1C(=O)NCC(N)=O (stereo in doubt) | 1.07% (inactive) | – |
| CCCCC/C=C\C/C=C\CCCCCCCC(=O)NC(C)c1ccccc1 (stereo not given) | 0.782% (inactive) | – |
| CN1[C@@H]2CC[C@H]1CC(NC(=O)n1c(=O)[nH]c3ccccc31)C2 (stereo not given in full) | 13.3% (inactive) | – |
| CSCC[C@H](NC(=O)[C@H](Cc1c[nH]c2ccccc12)NC(=O)CCNC(=O)OC(C)(C)C)C(=O)N[C@@H](CC(=O)O)C(=O)N[C@@H](Cc1ccccc1)C(N)=O | 5.76% (inactive) | – |

| Structure (SMILES) | activity change, negative = cytotoxic | Potency |
| --- | --- | --- |
| COC(=O)/C=C\C(=O)OC | 8.25% (inactive) | – |
| O=C(CCC1CCN(Cc2ccccc2)CC1)c1ccc2c(c1)NCCCC2 | 6.8% (inactive) | – |
| CC(COc1ccccc1)NN (stereo not given) | 21.5% (inactive) | – |
| CC(C(O)c1ccccc1)N(C)CCOC(c1ccccc1)c1ccccc1 (stereo not given) | 11.2% (inactive) | – |
| CN=C(N)NC(=O)Nc1c(C)cccc1C | 13.4% (inactive) | – |
| CC(=O)OC[C@H]1O[C@@H](OC(C)=O)[C@H](OC(C)=O)[C@@H]1OC(C)=O | 15.4% (inactive) | – |
| CN(C)CCOC(c1ccccc1)c1ccc(Br)cc1 (stereo not given) | -1.65% (inactive) | – |
| O=C(O)CCCC[P+](c1ccccc1)(c1ccccc1)c1ccccc1 | 6.09% (inactive) | – |
| COc1ccc2c(c1)CCCC2=O | 12.4% (inactive) | – |
| COC(=O)c1cc(Cl)ccc1NS(=O)(=O)C(F)(F)F | -4.46% (inactive) | – |
| Oc1ccccc1-c1nnco1 | 3.54% (inactive) | – |
| O=C(Oc1ccccc1)c1cccc(C(=O)Oc2ccccc2)c1 | 10.2% [at 92.7 µM] (inactive) | – |
| CCOc1ccccc1OCC1CNCCO1 (stereo not given) | 16.4% (inactive) | – |
| COc1cc(C(=O)OC(COCCC(C)C)CN2CCOCC2)cc(OC)c1OC (stereo not given) | 0% (inactive) | – |
| COc1ccc2cc(C=O)ccc2c1 | 1.98% (inactive) | – |
| CCC(=O)O[C@]1(C(=O)COC)[C@@H](C)C[C@H]2[C@@H]3CCC4=CC(=O)C=C[C@]4(C)C3(F)[C@@H](O)C[C@@]21C (stereo not given in full) | 0% (inactive) | – |
| CC(C)(C)c1ccc(C(=O)CCCCl)cc1 | 11.9% (inactive) | – |
| NS(=O)(=O)c1ccc(N2CCCCS2(=O)=O)cc1 | 16.1% (inactive) | – |
| CC(NC(CCc1ccccc1)C(=O)O)C(=O)N1C(=O)N(C)CC1C(=O)O (stereo not given) | 10.5% (inactive) | – |
| Nc1c(I)cc(I)c(C(=O)N(CCC(=O)O)c2ccccc2)c1I | -7.65% (inactive) | – |
